Max response and outcome data for 39 compounds are collected here from PubChem BioAssay (NCATS).

Records with an inconclusive call do not appear. A number with no mark means an inactive call. Activity calls are given as the source filed them. Calls come from the whole dose curve; as a rule, active = well fitted inhibition curve with a large enough effect; inconclusive = small, poorly fitted or top-dose-only effect; inactive = flat fitted curve, though single readings scatter. Where a SMILES comes first, the peptide text is derived from it.
% is set by controls: 0 for no effect and ±100 for the full control effect.

The subject of this assay is KB-3-1. The assay can be described thus: Cytotoxic Profiling of Annotated Libraries Using Quantitative High-Throughput Screening (AID 1296008). Note: nearly all actives have a fitted effect of over 60% in size. The settings on record: Five cell lines viability, CellTiter-Glo ATP luminescence, 48-72 h; max response: active compounds read low. In short, it runs like this: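 Cytotoxicity was measured as CellTiter-Glo ATP luminescence, read after 10 min at room temperature. Compound treatment of the cells lasted 48 or 72 hr at 37 degrees Celsius in a qHTS format.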
On the technique in general: ATP-based viability assays read luminescence as a measure of living cells.
For `OCC1OC(Oc2cc(O)cc(/C=C/c3ccc(OC4OC(CO)C(O)C(O)C4O)cc3O)c2)C(O)C(O)C1O` (centres undefined), the max response was 5.55%. Regarding `C[C@@H]1O[C@@H](O[C@H]2[C@H](O[C@H]3[C@H](O[C@H]4CC[C@@]5(C)C(CC[C@]6(C)C5CC=C5[C@@H]7CC(C)(C)CC(=O)[C@]7(C)CC[C@]56C)[C@@]4(C)CO)O[C@H](C(=O)O)[C@@H](O)[C@@H]3O)O[C@H](CO)[C@H](O)[C@@H]2O)[C@H](O)[C@H](O)[C@H]1O` (some centres undefined), the compound was classed as inactive.

As to `CC(O)C/C=C/C=C/C(=O)OC1C=C2COC(=O)C2(O)C2(C)CCCC(C)(C)C12` (centres undefined), the max response was 5.12%. Consider `C[C@@H]1O[C@@H](O[C@H]2[C@H](O)[C@@H](O[C@@H]3O[C@H](CO)[C@H](O)[C@H](O)[C@H]3O)[C@H](O[C@H]3CC[C@@]4(C)C(CC[C@]5(C)C4CC=C4[C@@H]6CC(C)(C)CC[C@]6(C(=O)O[C@@H]6O[C@H](CO)[C@@H](O)[C@H](O)[C@H]6O)CC[C@]45C)C3(C)C)O[C@@H]2C(=O)O)[C@H](O)[C@H](O)[C@H]1O` (some centres undefined), for which the max response was 9.11%. In the case of `COc1ccnc(CCc2nc3ncccc3[nH]2)c1`, the result was inactive. Consider `CC(=O)O[C@@H]1[C@H](O[C@@H]2OC[C@](O)(CO)[C@H]2O)[C@@H](O[C@@H]2O[C@@H](C)[C@H](O)[C@@H](O[C@@H]3O[C@H](CO)[C@@H](O)[C@H](O)[C@H]3O)[C@H]2O)[C@H](OC(=O)[C@]23CCC(C)(C)C[C@H]2C2=CCC4[C@@]5(C)C[C@H](O)[C@H](O[C@@H]6O[C@H](C(=O)O)[C@@H](O)[C@H](O)[C@H]6O)[C@@](C)(C(=O)O)C5CC[C@@]4(C)[C@]2(C)CC3)O[C@@H]1C` (some centres undefined), for which the max response was 3.25%. In the case of `CC(C)CC(=O)O[C@@H]1O[C@H](CO)[C@@H](O[C@H]2O[C@H](C)[C@@H](N[C@H]3C=C(CO)[C@@H](O[C@H]4O[C@H](CO)[C@@H](O[C@H]5O[C@H](CO)[C@@H](O[C@H]6O[C@H](CO)[C@@H](O)[C@H](O)[C@H]6O)[C@H](O)[C@H]5O)[C@H](O)[C@H]4O)[C@H](O)[C@H]3O)[C@H](O)[C@H]2O)[C@H](O)[C@H]1O`, the compound was called inactive. Consider `NC[C@H]1CCC[C@@H](CNC(=O)[C@@H](Cc2c[nH]c3ccccc23)NC(=O)N2CCC3(C=Cc4ccccc43)CC2)C1`, for which the call was inactive. As for `CC1CCC2(C)CCC3(C)C(=CCC4C5(C)CCC(O)C(C)(C(=O)O)C5CCC43C)C2C1C` (centres undefined), the max response was 8.86%.

On to `C[C@@H]1O[C@@H](O[C@H]2[C@@H]3C=CO[C@@H](O[C@@H]4O[C@H](CO)[C@@H](O)[C@H](O)[C@H]4O)[C@@H]3[C@@]3(CO)O[C@@H]23)[C@H](O)[C@H](O)[C@H]1OC(=O)/C=C/c1ccc(O)cc1`, for which the max response was -5.93%. Consider `CC(CC12CCCN1C(=O)C1CCCN1C2=O)OC(N)=O` (centres undefined), for which the max response was 4.48%. For `CC/C=C\C(O)C(O)C1=C(C)C(=O)C2(O1)C(=O)NC(OC)(C(=O)c1ccccc1)C2O` (centres undefined), the max response was 7.12%. For the compound `COc1c2cc(c(O)c1OC)CCCCC(O)CCc1ccc(O)c-2c1` (centres undefined), the max response was 2.35%. On to `CC1CC(=O)[C@]2(O)C(C(=O)OCCc3ccc(O)cc3)=CO[C@@H](O[C@@H]3O[C@H](CO)[C@@H](O)[C@H](O)[C@H]3O)[C@H]12` (some centres undefined), for which the compound was classed as inactive. For `COC(=O)C1=CO[C@@H](O[C@@H]2O[C@H](CO)[C@@H](O)[C@H](O)[C@H]2O)C2C1CC(O)C2C` (some centres undefined), the result was inactive. On to `CC(=O)OC[C@]12[C@H](OC(C)=O)[C@H](OC(=O)c3ccccc3)[C@@H]3[C@@H](OC(C)=O)[C@]1(OC3(C)C)[C@H](C)C[C@H](OC(=O)c1ccccc1)[C@@H]2OC(=O)c1ccccc1`, for which the max response was -5.99%. Turning to `C[C@]1(C2CCCC2)Cc2cc(OCC(=O)O)c(Cl)c(Cl)c2C1=O`, the compound was classed as inactive. On to `CC(NC(=O)c1ccccc1N)C(=O)O` (centres undefined), for which the max response is 9.06%. For the compound `O=C(Nc1ccn(Cc2c(F)cccc2C(F)(F)F)n1)c1c(F)cccc1F`, the compound was classed as inactive. As for `O=C(OC(C(F)(F)F)C(F)(F)F)N1CCN(Cc2cccc(Oc3ccccc3)c2)CC1`, the max response is -5.42%. In the case of `C[C@H]1CC[C@@]2(OC1)O[C@H]1CC3C4CC[C@H]5C[C@@H](O)CC[C@]5(C)C4CC(=O)[C@]3(C)[C@H]1[C@@H]2C` (some centres undefined), the compound was classed as inactive. For the compound `Cc1oc(S(=O)(=O)N2CCCCC2)cc1NC(=O)Nc1ccccc1`, the outcome was inactive. In the case of `CCC(C)/C=C(C)/C=C/C1=CC2=C(Cl)C(=O)C(C)(OC(C)=O)C(=O)C2=CN1C(CC(=O)O)C(=O)O` (centres undefined), the max response was 7.58%. The same measure, in the same setting: then `CC(C)[C@](O)(c1ccc2cc(OC(F)F)c(OC(F)F)cc2c1)c1cn[nH]n1`, with -6.26%. For the compound `COc1cc(C(=O)OC[C@H]2O[C@@H](OC(C)(C)C(=O)O)[C@H](O)[C@@H](O)[C@@H]2O)cc(OC)c1O`, the compound was classed as inactive.

Regarding `COc1cc(C(C)=O)ccc1O[C@@H]1O[C@H](CO)[C@@H](O)[C@H](O)[C@H]1O`, the max response was 6.72%. Consider `CC1(C)C(=O)CCC2(C)C1C(O)C=C1COC(=O)C12O` (centres undefined), for which the max response is 7.63%.

For `COc1cc(/C=C/c2ccccc2)c(C(=O)O)c(O)c1CC=C(C)C`, the max response was 6.27%. `CCC(C)C(C(=O)O)N1Cc2c(OCC=C(C)C)c(C)c(OC)c(C(=O)O)c2C1=O` (centres undefined): the compound was called inactive. On to `COC(=O)C1=CO[C@@H](O[C@@H]2O[C@H](CO)[C@@H](O)[C@H](O)[C@H]2O)[C@@H]2[C@@H](CO)[C@@H](O)C(O)[C@H]12` (some centres undefined), for which the outcome was inactive. With `CC(C)C[C@H](NC(=O)[C@@H]1O[C@H]1C(=O)O)C(=O)NCCCCN=C(N)N`, the max response was 2.43%.

Take `C[C@@H]1O[C@@H](OC[C@H]2O[C@@H](OCc3ccccc3)[C@H](O)[C@@H](O)[C@@H]2O)[C@H](O)[C@H](O)[C@H]1O`: the max response is -7.21%. Turning to `CNC(=O)c1ccc2c(c1)CCO[C@H]2CCN1CCN(c2ccc(C(N)=O)cc2)CC1`, the max response was -1.44%. Consider `COC(=O)C1=COC(OC2OC(CO)C(O)C(O)C2O)C2C(COC(=O)/C=C/c3ccc(O)c(O)c3)C(O)C(O)C12` (centres undefined), for which the outcome was inactive. As for `CC(C)C1NC(=O)CNC(=O)C2CCCN2C(=O)C(Cc2c[nH]c3ccccc23)NC(=O)CNC(=O)C(Cc2ccc(O)cc2)NC(=O)CNC1=O` (centres undefined) (cyclo(GVGYGWP); configuration not given here), the compound was called inactive. Consider `CC(C)c1ccc2c(c1)C(=O)CC1C(C)(C(=O)O)CCCC21C` (centres undefined), for which the max response is -0.919%.

On to `C=C1CCC2(C(=O)OC3OC(CO)C(O)C(O)C3O)CCC3(C)C(=CCC4C5(C)CCC(OC6OC(CO)C(OC7OC(C)C(O)C(O)C7O)C(OC7OCC(O)C(O)C7O)C6O)C(C)(C)C5CCC43C)C2C1` (centres undefined), for which the max response is 3.47%.

`C=C1CC2C(C)(CCC(=O)O)C(C(C)(C)O)CCC2(C)C2(C(=O)OC)C(=O)C(C)(O)C(=O)C12C` (centres undefined): the max response is 1.2%. Same read-out and setting: the same measure for `COc1ccc(-n2c(SCC#N)nc3sc4c(c3c2=O)CCCC4)cc1`: 9.32%.
